According to the supplement of paper PMC4466140:

B1: unnamed (peptide)
chain: RLSFFFPLDPAYIRN

target: AgAbp1; assay: SPOT peptide array binding signal intensity (averaged, normalized) (arbitrary units (background-subtracted, floor 0; scale differs between SH3 domains)); higher = stronger binding of the SH3 domain to the peptide
In short: (§1)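 Four yeast species supplied the SH3 domains, which were expressed as GST fusions in E. coli BL21(DE3) and purified on glutathione Sepharose. Incubation with cellulose membranes carrying synthetic 15-mer peptides, cysteines exchanged for serines, ran overnight at 4°C at 10 μg/ml in TBS-based blocking buffer. Binding signal is reported as normalized, background-subtracted spot intensity averaged over replicates, in arbitrary units not shared between domains.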

Binder | SPOT peptide array binding signal intensity
B1 | ≤ 0

target: AgBbc1; assay: as above
In short: as §1

Binder | SPOT peptide array binding signal intensity
B1 | 2.25

target: AgBem1-D1; assay: as above
In short: as §1

Binder | SPOT peptide array binding signal intensity
B1 | 121

target: AgBzz1-D1; assay: as above
In short: as §1

Binder | SPOT peptide array binding signal intensity
B1 | 27

target: AgBzz1-D2; assay: as above
In short: as §1

Binder | SPOT peptide array binding signal intensity
B1 | 72.5

target: AgCyk3; assay: as above
In short: as §1

Binder | SPOT peptide array binding signal intensity
B1 | 7

target: AgFus1; assay: as above
In short: as §1

Binder | SPOT peptide array binding signal intensity
B1 | 854

target: AgHof1; assay: as above
In short: as §1

Binder | SPOT peptide array binding signal intensity
B1 | 34

target: AgHse1; assay: as above
In short: as §1

Binder | SPOT peptide array binding signal intensity
B1 | 1180

target: AgLsb1; assay: as above
In short: as §1

Binder | SPOT peptide array binding signal intensity
B1 | 1.5

target: AgLsb4; assay: as above
In short: as §1

Binder | SPOT peptide array binding signal intensity
B1 | 152

target: AgMyo5; assay: as above
In short: as §1

Binder | SPOT peptide array binding signal intensity
B1 | 1.5

target: AgNbp2; assay: as above
In short: as §1

Binder | SPOT peptide array binding signal intensity
B1 | 34

target: AgRvs167; assay: as above
In short: as §1

Binder | SPOT peptide array binding signal intensity
B1 | 4

target: AgSho1; assay: as above
In short: as §1

Binder | SPOT peptide array binding signal intensity
B1 | 50

target: AgSla1-D1-D2; assay: as above
In short: as §1

Binder | SPOT peptide array binding signal intensity
B1 | 37

target: AgSla1-D3; assay: as above
In short: as §1

Binder | SPOT peptide array binding signal intensity
B1 | 8.5

target: CaAbp1-D1; assay: as above
In short: as §1

Binder | SPOT peptide array binding signal intensity
B1 | 2

target: CaAbp1-D2; assay: as above
In short: as §1

Binder | SPOT peptide array binding signal intensity
B1 | ≤ 0

target: CaBbc1; assay: as above
In short: as §1

Binder | SPOT peptide array binding signal intensity
B1 | ≤ 0

target: CaBem1-D1; assay: as above
In short: as §1

Binder | SPOT peptide array binding signal intensity
B1 | 24

target: CaBzz1-D1; assay: as above
In short: as §1

Binder | SPOT peptide array binding signal intensity
B1 | 32.5

target: CaBzz1-D2; assay: as above
In short: as §1

Binder | SPOT peptide array binding signal intensity
B1 | 43

target: CaCyk3; assay: as above
In short: as §1

Binder | SPOT peptide array binding signal intensity
B1 | 3

target: CaFus1; assay: as above
In short: as §1

Binder | SPOT peptide array binding signal intensity
B1 | 2490

target: CaHof1; assay: as above
In short: as §1

Binder | SPOT peptide array binding signal intensity
B1 | 0.5

target: CaHse1; assay: as above
In short: as §1

Binder | SPOT peptide array binding signal intensity
B1 | 134

target: CaLsb1; assay: as above
In short: as §1

Binder | SPOT peptide array binding signal intensity
B1 | 1.5

target: CaLsb4; assay: as above
In short: as §1

Binder | SPOT peptide array binding signal intensity
B1 | 45.5

target: CaMyo5; assay: as above
In short: as §1

Binder | SPOT peptide array binding signal intensity
B1 | 187

target: CaNbp2; assay: as above
In short: as §1

Binder | SPOT peptide array binding signal intensity
B1 | 474

target: CaRvs167; assay: as above
In short: as §1

Binder | SPOT peptide array binding signal intensity
B1 | 57.8

target: CaRvs167-3; assay: as above
In short: as §1

Binder | SPOT peptide array binding signal intensity
B1 | 238

target: CaSho1; assay: as above
In short: as §1

Binder | SPOT peptide array binding signal intensity
B1 | 1050

target: CaSla1-D1-D2; assay: as above
In short: as §1

Binder | SPOT peptide array binding signal intensity
B1 | ≤ 0

target: CaSla1-D3; assay: as above
In short: as §1

Binder | SPOT peptide array binding signal intensity
B1 | 35.8

target: ScAbp1; assay: as above
In short: as §1

Binder | SPOT peptide array binding signal intensity
B1 | 2

target: ScBbc1; assay: as above
In short: as §1

Binder | SPOT peptide array binding signal intensity
B1 | ≤ 0

target: ScBem1-D1; assay: as above
In short: as §1

Binder | SPOT peptide array binding signal intensity
B1 | 17

target: ScBzz1-D1; assay: as above
In short: as §1

Binder | SPOT peptide array binding signal intensity
B1 | 42

target: ScBzz1-D2; assay: as above
In short: as §1

Binder | SPOT peptide array binding signal intensity
B1 | 79

target: ScCyk3; assay: as above
In short: as §1

Binder | SPOT peptide array binding signal intensity
B1 | 282

target: ScFus1; assay: as above
In short: as §1

Binder | SPOT peptide array binding signal intensity
B1 | 627

target: ScHof1; assay: as above
In short: as §1

Binder | SPOT peptide array binding signal intensity
B1 | 2

target: ScHse1; assay: as above
In short: as §1

Binder | SPOT peptide array binding signal intensity
B1 | 1380

target: ScLsb1; assay: as above
In short: as §1

Binder | SPOT peptide array binding signal intensity
B1 | 0.5

target: ScLsb2; assay: as above
In short: as §1

Binder | SPOT peptide array binding signal intensity
B1 | ≤ 0

target: ScLsb3; assay: as above
In short: as §1

Binder | SPOT peptide array binding signal intensity
B1 | 48

target: ScLsb4; assay: as above
In short: as §1

Binder | SPOT peptide array binding signal intensity
B1 | 9

target: ScMyo3; assay: as above
In short: as §1

Binder | SPOT peptide array binding signal intensity
B1 | 9.5

target: ScMyo5; assay: as above
In short: as §1

Binder | SPOT peptide array binding signal intensity
B1 | 5

target: ScNbp2; assay: as above
In short: as §1

Binder | SPOT peptide array binding signal intensity
B1 | 84.5

target: ScPex13; assay: as above
In short: as §1

Binder | SPOT peptide array binding signal intensity
B1 | 6.25

target: ScRvs167; assay: as above
In short: as §1

Binder | SPOT peptide array binding signal intensity
B1 | 7.67

target: ScSho1; assay: as above
In short: as §1

Binder | SPOT peptide array binding signal intensity
B1 | 738

target: ScSla1-D1-D2; assay: as above
In short: as §1

Binder | SPOT peptide array binding signal intensity
B1 | 13

target: ScSla1-D3; assay: as above
In short: as §1

Binder | SPOT peptide array binding signal intensity
B1 | 37.5

target: SpAbp1-D1; assay: as above
In short: as §1

Binder | SPOT peptide array binding signal intensity
B1 | 1

target: SpBbc1; assay: as above
In short: as §1

Binder | SPOT peptide array binding signal intensity
B1 | 0.5

target: SpBzz1-D1; assay: as above
In short: as §1

Binder | SPOT peptide array binding signal intensity
B1 | 121

target: SpBzz1-D2; assay: as above
In short: as §1

Binder | SPOT peptide array binding signal intensity
B1 | 2

target: SpCyk3; assay: as above
In short: as §1

Binder | SPOT peptide array binding signal intensity
B1 | 24

target: SpHof1; assay: as above
In short: as §1

Binder | SPOT peptide array binding signal intensity
B1 | 130

target: SpHof1-2; assay: as above
In short: as §1

Binder | SPOT peptide array binding signal intensity
B1 | 45

target: SpHof1-3; assay: as above
In short: as §1

Binder | SPOT peptide array binding signal intensity
B1 | 389

target: SpHse1; assay: as above
In short: as §1

Binder | SPOT peptide array binding signal intensity
B1 | 1620

target: SpLsb1; assay: as above
In short: as §1

Binder | SPOT peptide array binding signal intensity
B1 | ≤ 0

target: SpLsb4; assay: as above
In short: as §1

Binder | SPOT peptide array binding signal intensity
B1 | 15

target: SpMyo1; assay: as above
In short: as §1

Binder | SPOT peptide array binding signal intensity
B1 | 17.8

target: SpNbp2; assay: as above
In short: as §1

Binder | SPOT peptide array binding signal intensity
B1 | 69.5

target: SpPex13; assay: as above
In short: as §1

Binder | SPOT peptide array binding signal intensity
B1 | 23.5

target: SpRvs167; assay: as above
In short: as §1

Binder | SPOT peptide array binding signal intensity
B1 | 11.2

target: SpSla1-D1-D2; assay: as above
In short: as §1

Binder | SPOT peptide array binding signal intensity
B1 | 6

target: SpSla1-D3; assay: as above
In short: as §1

Binder | SPOT peptide array binding signal intensity
B1 | 32
